Data: PubChem BioAssay AID1159580 (chemical genetic matrix, 2015)
“And” between values parts separate entries of the source, which are not always exact repeats. Equal values may be shown once. The whole screen tested about 5,500 compounds, of which about 2,000 (36%) were called active. About 18% were inconclusive and are not listed. Rule as the data show it: active = normalized growth mostly below about 0.91 (no sharp cut-off); inconclusive = no clear call, values can overlap the other calls; inactive = mostly above about 0.92. This is one part of the list.

Experiment: chemical genetic growth profiling, strain panel (AID 1159580);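 also: tested at 20 µM; growth read once vehicle control cultures reached saturation at 30 °C; 1 = growth at the plate median or of vehicle wells; lower values mean less growth of the strain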
Conditions: S. cerevisiae deletion strains, growth OD

Measured: normalized growth

COC(=O)Nc1nc2ccc(Sc3ccccc3)cc2[nH]1
active: locus YBR231C, strain swc5, stronger effect = lower value 0.753 | locus YCL029C, strain bik1, stronger effect = lower value 0.826 | locus YDR334W, strain swr1, stronger effect = lower value 0.788 | locus YEL003W, strain gim4, stronger effect = lower value 0.206 | locus YGR078C, strain PAC10, stronger effect = lower value 0.0823
inactive: locus YAL013W, strain DEP1, stronger effect = lower value 1 | locus YAL021C, strain ccr4, stronger effect = lower value 1.01 | locus YAL026C, strain drs2, stronger effect = lower value 1 | locus YAL030W, strain snc1, stronger effect = lower value 0.986 | locus YBL061C, strain skt5, stronger effect = lower value 0.986 | locus YBR009C, strain hhf1, stronger effect = lower value 0.993 | locus YBR021W, strain FUR4, stronger effect = lower value 1.02 | locus YBR023C, strain chs3, stronger effect = lower value 0.989 | locus YBR171W, strain sec66, stronger effect = lower value 0.987 | locus YBR229C, strain ROT2, stronger effect = lower value 0.997 | locus YBR279W, strain paf1, stronger effect = lower value 0.985 | locus YCL011C, strain gbp2, stronger effect = lower value 0.991 | locus YCL016C, strain dcc1, stronger effect = lower value 1 | locus YCL061C, strain MRC1, stronger effect = lower value 1.01 | locus YCL069W, strain vba3, stronger effect = lower value 0.99 | locus YCR088W, strain abp1, stronger effect = lower value 0.996 | locus YDL005C, strain med2, stronger effect = lower value 0.987 | locus YDL035C, strain GPR1, stronger effect = lower value 0.98 | locus YDL040C, strain nat1, stronger effect = lower value 1.01 | locus YDL074C, strain BRE1, stronger effect = lower value 0.994 | locus YDL101C, strain DUN1, stronger effect = lower value 1.02 | locus YDL134C, strain PPH21, stronger effect = lower value 1.01 | locus YDL185W, strain tfp1, stronger effect = lower value 0.986 | locus YDL192W, strain arf1, stronger effect = lower value 1 | locus YDR001C, strain nth1, stronger effect = lower value 0.996 | locus YDR069C, strain doa4, stronger effect = lower value 0.984 | locus YDR101C, strain arx1, stronger effect = lower value 0.99 | locus YDR137W, strain rgp1, stronger effect = lower value 0.965 | locus YDR150W, strain NUM1, stronger effect = lower value 0.975 | locus YDR159W, strain sac3, stronger effect = lower value 0.99 | locus YDR162C, strain NBP2, stronger effect = lower value 1 | locus YDR195W, strain ref2 1.04 | locus YDR297W, strain sur2, stronger effect = lower value 0.97 | locus YDR318W, strain mcm21, stronger effect = lower value 1.01 | locus YDR335W, strain msn5, stronger effect = lower value 1 | locus YDR388W, stronger effect = lower value 1 | locus YDR392W, strain spt3, stronger effect = lower value 0.993 | locus YDR502C, strain sam2, stronger effect = lower value 0.98 | locus YEL037C, strain rad23, stronger effect = lower value 1 | locus YEL061C, strain CIN8 (second series), stronger effect = lower value 0.999 | locus YEL061C, strain CIN8, stronger effect = lower value 0.995 | locus YER015W, strain faa2, stronger effect = lower value 0.988 | locus YER016W, strain bim1, stronger effect = lower value 0.985 | locus YER110C, stronger effect = lower value 0.995 | locus YER111C, strain swi4, stronger effect = lower value 0.992 | locus YER155C, strain BEM2 (second series), stronger effect = lower value 0.978 | locus YER155C, strain BEM2, stronger effect = lower value 1 | locus YER167W, strain BCK2, stronger effect = lower value 0.991 | locus YFR010W, strain ubp6, stronger effect = lower value 0.995 | locus YGL078C, strain dbp3, stronger effect = lower value 0.99 | locus YGL086W, strain mad1, stronger effect = lower value 0.955 | locus YGL167C, strain pmr1, stronger effect = lower value 0.98 | locus YGL173C, strain kem1, stronger effect = lower value 0.991 | locus YGL227W, strain vid30, stronger effect = lower value 0.993 | locus YGL240W, strain doc1, stronger effect = lower value 0.987 | locus YGL248W, strain PDE1, stronger effect = lower value 1 | locus YGL253W, strain hxk2, stronger effect = lower value 1 | locus YGR135W, strain pre9, stronger effect = lower value 0.99 | locus YGR229C, strain SMI1, stronger effect = lower value 0.941 | locus YGR252W, strain gcn5, stronger effect = lower value 0.895 | locus YHR013C, strain ard1, stronger effect = lower value 0.969 | locus YHR027C, strain rpn1, stronger effect = lower value 0.998 | locus YHR030C, strain SLT2, stronger effect = lower value 0.995 and 0.963 | locus YHR079C, strain IRE1 (second series), stronger effect = lower value 1.01 | locus YHR079C, strain IRE1, stronger effect = lower value 0.964 | locus YHR094C, strain hxt1, stronger effect = lower value 1 | locus YHR129C, strain ARP1, stronger effect = lower value 1.01 | locus YHR142W, strain chs7, stronger effect = lower value 0.989 | locus YHR200W, strain rpn10, stronger effect = lower value 0.984 | locus YIL066C, strain RNR3, stronger effect = lower value 0.997 | locus YIL073C, strain SPO22, stronger effect = lower value 0.998 | locus YIL125W, strain kgd1, stronger effect = lower value 0.99 | locus YIR030C, strain dcg1, stronger effect = lower value 1 | locus YJL092W, strain hpr5, stronger effect = lower value 1 | locus YJL095W, strain BCK1 (second series), stronger effect = lower value 0.985 | locus YJL095W, strain BCK1, stronger effect = lower value 1.03 and 0.949 | locus YJL115W, strain asf1, stronger effect = lower value 1.01 | locus YJL129C, strain trk1, stronger effect = lower value 0.976 | locus YJL134W, strain LCB3, stronger effect = lower value 1 | locus YJL154C, strain vps35, stronger effect = lower value 0.993 | locus YJL164C, strain tpk1, stronger effect = lower value 1 | locus YJL166W, strain qcr8, stronger effect = lower value 0.972 | locus YJL168C, strain set2, stronger effect = lower value 1 | locus YJL187C, strain SWE1 (second series), stronger effect = lower value 1.01 | locus YJR043C, strain POL32, stronger effect = lower value 0.988 | locus YJR066W, strain TOR1, stronger effect = lower value 0.872
